Among all 65,000 compounds or so, about 2,100 (3.2%) showed an effect of 50% or more. The median lay at about -52%. The list comes from a sample in which strong results are over-represented; it also holds similar structures and randomly drawn compounds.

The assay relates to Plasmodium falciparum. Briefly: Screen against P. falciparum Asexual Blood Stage (ABS), at 5uM. The class given is functional, Dd2. As to conditions: tested at 5 uM.
Consider `O=C(c1ccc2[nH]ccc2c1)N1Cc2nc(CN3CCCCC3)oc2C1`, for which the INHIBITION was -72.8%.
With `Cc1cc(C)cc(CNC(C)c2c(C)nn(C)c2C)c1` (configuration not stated), the INHIBITION is 49.4%.
For `Cc1ccc2cccc(S(=O)(=O)N(C)C3CCCN(C)C3)c2n1` (configuration not stated) the value was 33.8%; for `CCC(N)c1ccccc1OCC(=O)N1CCCC1` (configuration not stated), 52.5%.
As for `CCc1nc2c(c(NC3CCC3)n1)CCN(C(=O)CO)CC2`, the figure is -35.7%.
Regarding `CSCC(CCO)NC(=O)Nc1cc(F)ccc1C` (configuration not stated), the INHIBITION was -130%.
For `CC(C)(C)CC(=O)NCCn1nc(C2CCNC2)c2cccnc21` (configuration not stated) the value was -134%; for `CCc1ccccc1OCC(=O)Nc1ccnc(OCCN(C)C)c1`, 59.7%; for `CCN1CCC(CNCc2cc(OC)ccc2OC)C1` (configuration not stated), 57.9%.
In the case of `N#Cc1ccc(N2CCCC3(CCN(c4cccnc4)CC3)C2)cc1`, the INHIBITION turned out to be -71.3%.
Turning to `CC(C#N)CSc1ccccc1NCC(=O)NC(C1CC1)C1CC1` (configuration not stated), the INHIBITION is reported as 56.3%.
On to `Cc1cccc(CSc2ncc(Br)c(C(=O)O)n2)c1`, for which the INHIBITION is recorded as -52.3%.
For `COc1ccc(-c2csc3c2c(N)nc(=O)n3CCCN(C)C)cc1` the value was 54.2%; for `COCCN1CCc2cc(C(=O)NC(C)C)c(NCC3CC3)nc2CC1`, 33.6%; for `c1ccc(-c2cnn3cc(CN4CCC5(CCO5)CC4)cnc23)cc1`, -302%.
Consider `Cc1cnn(C2CCCN(C(=O)c3cn(-c4ccccc4)nn3)C2)c1` (configuration not stated), for which the INHIBITION is -119%.
Take `Fc1ccc(C(NCc2nnc(-c3ccco3)o2)C2CCC2)cc1` (configuration not stated): the INHIBITION is listed as -32.2%.
On to `COc1ccc(CNCC2CCN(c3ccccc3OC)C2)cc1O` (configuration not stated), for which the INHIBITION is 24.5%.
For `O=C(NC1CCCC1)c1ccnc(C2CCNCC2)c1` the value was -131%; for `CCN(CC)S(=O)(=O)N(Cc1ccccn1)Cc1ccccc1C`, -6.79%.
As to `O=C(NCCCN1CCCCCC1=O)c1n[nH]c(=O)c2ccccc12`, the INHIBITION was -16.5%.
In the case of `c1cncc(COc2ccccc2CNC2CCc3ncnn3C2)c1` (configuration not stated), the INHIBITION is recorded as -137%.
As for `Cc1nc(CN(C)C2CCN(Cc3ccc4ccccc4n3)C2)no1` (configuration not stated), the figure is -24.6%; as for `Cc1ccc(C(=O)N2CCCCC2CN(C)C)cc1` (configuration not stated), -58.9%; as for `Cn1nc(CN2CCCN(C3CCCC3)CC2)c2c(Cl)cccc21`, 68.9%.
As for `COc1ncccc1CNCc1c(C(C)C)nn(C)c1OC`, the figure is -29.9%; as for `Cc1cc2c(cc1Cl)C=CC1(CCN(CC(=O)N3CCOCC3)CC1)O2`, 67.6%; as for `CC(=O)N1[C@H](CN(C)C)C[C@@H]2CN(C(=O)c3cccc(F)c3)CC[C@@H]21`, -116%.
For `Cn1nc(COc2cccnc2)c2c1CCN(c1cnccn1)C2`, the INHIBITION came to -72.3%.
For `CCN(Cc1ccco1)C(=O)C1=NN(c2ccccc2)C(=O)CN1` the value was 60.6%.
Consider `CC(=O)N1CCN(CCNS(=O)(=O)c2cc(F)cc(F)c2)CC1`, for which the INHIBITION is reported as -113%.
Turning to `OC1CCN(CCCNc2ncccn2)CC1`, the INHIBITION was -61.1%.
Turning to `CNC(=O)c1nc(CN2CCOC(C(F)(F)F)C2)no1` (configuration not stated), the INHIBITION is recorded as -43.7%.
On to `C[C@@H]1CCC[C@H](C)N1CC(=O)N1CCc2[nH]c(-c3ccccc3)nc2C1`, for which the INHIBITION was -64.1%.
As to `Cc1cccc(CN2CCc3nnc(Cn4cccc4)n3CC2)n1`, the INHIBITION came out at 57.5%.
In the case of `Cc1cnc(CCNc2cccc(CC3CCCNC3)n2)s1` (configuration not stated), the INHIBITION was 65.5%.
As for `Cc1cc(C(=O)N2CCc3ncnc(-c4cnn(C)c4)c3CC2)c(C)o1`, the INHIBITION is given as -23.2%.
For `CC(C)(C)c1n[nH]cc1CNCC1CCN(C2CC2)C1` (configuration not stated) the value was 52.2%.
As for `CN(C(=O)COc1ccc(F)cc1)[C@@H]1CC[C@@H](n2ccnc2)[C@@H]1O`, the INHIBITION is -72.8%.
With `CN(C)CCN(C)S(=O)(=O)Cc1ccc(Br)cc1`, the INHIBITION is 63.7%.
`CCOCC(O)CN1CCN(C(=O)c2ccc(C)nc2)CC1` (configuration not stated): the INHIBITION turned out to be 60.7%.
Turning to `CN(C)c1nc(NCCc2ccccn2)ncc1F`, the INHIBITION is recorded as -447%.
As for `CCN(Cc1nc(COC)no1)C(=O)CCn1c(C)cc2ccccc21`, the figure is 10%; as for `COc1cccc(CNCCNS(=O)(=O)Cc2ccccc2)c1`, 55.5%.
As for `COCC(=O)N1CCOC2(CCCN(c3cnccn3)C2)C1` (configuration not stated), the INHIBITION is given as -88.3%.
Turning to `CNC(=O)c1cn2cc(-c3ccccc3Cl)n(CC=C(C)C)c(=O)c2n1`, the INHIBITION is 68.2%.
Take `CC(C)CN1C[C@@H]2CN(S(=O)(=O)c3cccs3)C[C@@H]2C1=O`: the INHIBITION was -43.6%.
As to `O=S(=O)(NCC1(O)CCOc2ccccc21)c1ccc(Cl)s1` (configuration not stated), the INHIBITION was determined as -88.4%.
As to `O=C(c1ccc2c(c1)CCCC2)N1CCN(c2cnccn2)CC1`, the INHIBITION was 45%.
As for `Cc1ccc(CC(=O)N2CCOCC2c2c(C)n[nH]c2C)cc1` (configuration not stated), the INHIBITION is reported as -37.5%.
As for `Cc1ccc2c(c1)C(NC(=O)N(C)C)CC21CCN(C(C)C)CC1` (configuration not stated), the INHIBITION is recorded as -82%.
In the case of `Cc1cnn(C2CN(CC(O)c3ccccc3)C2)c1` (configuration not stated), the INHIBITION was 40.9%.
For the compound `Cn1nc(CN2CCC(c3ccncc3)CC2)c2c(Cl)cccc21`, the INHIBITION was -14.6%.
For the compound `CC(C)c1ncc(Cl)c(C(=O)N2CCN(C3CCCC3)CC2)n1`, the INHIBITION was -16.7%.
With `CC(O)CN1CCC(CNCc2cccc(C(=O)N(C)C)c2)CC1` (configuration not stated), the INHIBITION is -81.9%.
For `CC1CCC(NCCNC(=O)c2cccs2)CC1` (configuration not stated), the INHIBITION turned out to be 63.7%.
On to `N#Cc1cccc(OCCN2CCCC2C(=O)NCC(F)(F)F)c1` (configuration not stated), for which the INHIBITION was determined as 1.9%.
Turning to `CCN(C(=O)C1=NN(c2ccccc2)C(=O)CN1)c1ccccc1`, the INHIBITION is -66.6%.
As to `Cc1cnn(CCNCc2ccc(OCc3ccccn3)cc2)c1`, the INHIBITION is given as -12.3%.
Consider `CC(C)NC(=O)Nc1ccc(-c2nc(C(C)C)no2)cc1`, for which the INHIBITION is given as -60.3%.
For `OC(c1ccccc1)C1CCN(Cc2csc(-c3ncccn3)n2)CC1` (configuration not stated), the INHIBITION was -49.1%.
For `CC(C)(NCc1cccc(C#N)c1)c1ccc2c(c1)OCO2` the value was 51.5%.
On to `Cc1ccc(NC(=O)CC2NC(N3CCc4ccccc43)=NC2=O)cc1` (configuration not stated), for which the INHIBITION is reported as -135%.
`CCc1c(C)nc2ccccc2c1N1CCC(NC(C)=O)CC1`: the INHIBITION is listed as 24.4%.
For `Cc1oc(-c2ccco2)nc1CN1CCCC(Cn2cncn2)C1` (configuration not stated) the value was 56.4%; for `Cc1cccc(CN2Cc3ccnn3CC(COCC3CC3)C2)n1` (configuration not stated), -11.3%.
Take `c1coc(-c2[nH]c3ncccc3c2CN2CCCOCC2)c1`: the INHIBITION is -12.7%.
Turning to `O=C(c1ccccn1)N1CCC2(CC1)COC(COCC1CCCC1)C2` (configuration not stated), the INHIBITION was -14.7%.
For `CC(NCC1(N(C)C)CCOCC1)c1ccc(S(C)(=O)=O)cc1` (configuration not stated), the INHIBITION is given as -56.25%.
For `CCC(CNC(=O)c1ccc(Br)o1)N1CCc2ccccc2C1` (configuration not stated) the value was 16.3%; for `Cc1nc2ccccc2nc1CN1CCCC(Cn2cncn2)C1` (configuration not stated), -96.3%.
`N#Cc1cccc(CNc2ccc(F)cc2OCCO)c1`: the INHIBITION was -11%.
`CCOCC(O)c1nc2c([nH]1)CC(C)(C)CNC2=O` (configuration not stated): the INHIBITION is reported as -96.9%.
For `CCCn1ncc(-c2ccnc(N[C@@H]3C[C@H]4CC[C@@H]3C4)n2)c1C`, the INHIBITION is listed as -34.5%.
As for `CC(C)(N)C(=O)N1CCC(c2nccnc2Oc2ccccc2F)CC1`, the figure is -4.82%; as for `Cc1nnc2n1CCN(Cc1ncc(-c3ccc(F)cc3)o1)C2`, 8.55%; as for `O=c1occ(CN2CCCCCC2)c(O)c1CN1CCOCC1`, -36%.
As for `Cc1cccc2c1OCCC2NCc1c(C)nn(C)c1N(C)C` (configuration not stated), the INHIBITION is on record as 0.635%.
Take `COc1ccccc1OCCNCc1c(C(C)C)nn(C)c1N(C)C`: the INHIBITION was determined as 60.1%.
As for `O=C(CCN1CCOCC1)NC1CCCN(CC2CCCCC2)C1` (configuration not stated), the INHIBITION is given as -80.2%.
For `Nc1cc2c(nn1)CCN(C(=O)CCCC1CCCCC1)C2` the value was -83.9%; for `CCOc1ccc(Cl)cc1C1CCCCN1` (configuration not stated), 68.8%; for `N#Cc1ccc(CNC2CCN(CCc3ccncc3)CC2)cc1`, 56.7%.
As for `CCOCCN1CCN(Cc2nc(CC(C)C)no2)CC1`, the figure is 18.6%; as for `COCCN(C/C=C/c1ccccc1)Cc1nccs1`, -7.08%.
As for `COc1ccc(-n2ccc(CNCc3ccc(OC)c(O)c3)n2)cc1`, the figure is -17.9%.
For the compound `CSCCCN1CCN(c2ccc(Cl)cn2)CC1`, the INHIBITION was 30.7%.
For `COc1cccc(C=CCCN2CCCN(C(C)=O)CC2)c1`, the INHIBITION is reported as -13%.
On to `Cc1nc(C(=O)N(C)[C@@H]2CCC[C@@H](Oc3ccccc3)[C@@H]2O)co1`, for which the INHIBITION is -3.45%.
In the case of `Oc1cccc(CNC2CCN(CCc3ccncc3)CC2)c1`, the INHIBITION is given as -18.8%.
Take `CN(Cc1cnc2ccccc2c1)C(=O)C(c1ccccc1F)N(C)C` (configuration not stated): the INHIBITION is on record as 64.4%.
For `COc1ccc(S(=O)(=O)C2CCN(C(=O)c3cc(C)cs3)CC2)cc1` the value was -23.3%.
For the compound `CC1=NN(CC(=O)N2CC[C@@H]3[C@@H](CCC(=O)N3CC(C)C)C2)CC1`, the INHIBITION is reported as -127%.
As for `O=C(C1CC1)N1CCCC1C1CCN(Cc2ccccc2)CC1` (configuration not stated), the INHIBITION was -40.8%.
With `CCc1c(C)nc2cc(C3CCN(CCc4ccccc4)C3)nn2c1O` (configuration not stated), the INHIBITION is given as -23%.
Take `Cc1cc(C(=O)NCCc2nc3c(s2)CCCC3)n(C)n1`: the INHIBITION was -90%.
For `NC(=O)CN1CCCC1c1cncc(Oc2ccc(Cl)cc2)n1` (configuration not stated), the INHIBITION was 9.38%.
For `COC(=O)c1sc2cccc(F)c2c1CNC(=O)C1CCOC1` (configuration not stated), the INHIBITION is recorded as -5.44%.
`CN1CCOC(CNC(=O)C2(c3ccccc3)CCC2)C1` (configuration not stated): the INHIBITION is recorded as -66.7%.
For `COCCN1CCCC1c1nccnc1Nc1nccs1` (configuration not stated), the INHIBITION is reported as 1.36%.
On to `Cn1cc(CCCN2CCCC(c3cc(C(F)(F)F)[nH]n3)C2)cn1` (configuration not stated), for which the INHIBITION was determined as 33.1%.
As for `Cn1cc(CNCCc2nccs2)c(-c2cccnc2)n1`, the figure is 1.56%; as for `Cc1nn(C)c(N2CCOCC2)c1CNCc1ccnn1C`, -222%.
Consider `CSc1ccc(CNc2n[nH]c(C)n2)cc1`, for which the INHIBITION is recorded as -43.7%.
Turning to `Cc1csc2c(N3CCC(NCCCc4ccncc4)CC3)ncnc12`, the INHIBITION is recorded as 64.6%.
For `N#Cc1cc(F)ccc1CN1CCCC1Cn1cccn1` (configuration not stated) the value was -48.4%; for `Cc1csc2c(C3CCCN(C(=O)CCn4ccnc4)C3)nc(C)n12` (configuration not stated), -97.3%.
